Screening data (PubChem BioAssay)
Many of the other results were omitted from the sample, so hits are more common in it than they were.
APE1 inh = blocks human APE1 abasic DNA cleavage | P27695 | recombinant APE1, TAMRA/BHQ-2 abasic DNA cleavage fluorescence | Potency, µM (series often up to 65.8 µM), without a hit: at the highest dose activity change, negative = inhibition, usual class: inhibitors | 350,000 compounds, 0.35% hits;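 note: plate controls were vehicle for no effect and reference inhibitor for full effect; nearly all actives have a fitted effect of over 55% in size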
Target sequence (P27695 whole entry, looked up): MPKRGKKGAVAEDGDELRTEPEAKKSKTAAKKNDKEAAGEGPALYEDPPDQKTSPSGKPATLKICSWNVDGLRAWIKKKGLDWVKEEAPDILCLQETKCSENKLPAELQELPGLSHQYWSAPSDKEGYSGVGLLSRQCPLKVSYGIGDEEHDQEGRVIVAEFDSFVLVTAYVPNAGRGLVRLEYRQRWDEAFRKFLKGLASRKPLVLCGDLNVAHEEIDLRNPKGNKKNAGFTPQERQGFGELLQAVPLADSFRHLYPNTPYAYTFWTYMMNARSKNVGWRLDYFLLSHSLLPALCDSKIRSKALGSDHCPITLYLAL
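Incision of a quenched TAMRA/BHQ-2 THF abasic-site duplex (50 nM) by 0.75 nM APE1, after 15 min compound preincubation, measured as fluorescence increase over three 60 s reads. Values normalized to buffer, DMSO and NSC13755 control wells.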
BLM inh = inhibitors of human Bloom syndrome helicase BLM | recombinant BLM DNA unwinding, fluorescence dequenching | Potency, µM (titrated, usually from 56.1 µM), for the others: at the top dose activity change, negative = inhibition, usual class: inhibitors | 350,000 compounds, 0.2% hits | AID 2528;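 note: plate controls were vehicle for no effect and no enzyme for full effect; nearly all actives have a fitted effect of over 35% in size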
RECQ1 inh-1 = blocks DNA unwinding by human RECQ1 | RECQ1 DNA unwinding, red fluorescence kinetic read | Potency, µM (highest dose often 57.3 µM), for the others: at the highest dose activity, negative = inhibition, actives largely listed as inhibitors | 240,000 compounds, 0.54% hits;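 note: plate controls were vehicle for no effect and no enzyme for full effect; nearly all actives have a fitted effect of over 30% in size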
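50 nM RECQ1T1 preincubated 15 min with compound in Tris pH 8.0 buffer with MgCl2, DTT, Tween-20 and 2.5 ug/ml poly(dI-dC); started with 200 nM TAMRA/BHQ-2 forked duplex and 2 mM ATP. Unwinding read as fluorescence (525/598 nm), two reads 2 h apart.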
L3MBTL1 block = inhibitors of human L3MBTL1 | 230,000 compounds, 0.66% hits | Q9Y468 | Potency, µM (series often up to 57.1 µM), for the others: at the top dose activity, negative = inhibition, actives largely listed as inhibitors | AlphaScreen L3MBTL1–H3K9me1 peptide binding; note: nearly all actives have a fitted effect of over 60% in size
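AlphaScreen proximity signal between nickel-chelate acceptor and streptavidin donor beads (final 10 ug/mL) reports binding of 50 nM L3MBTL1 to 75 nM biotin-H3 K9me1 peptide; complex incubated with compounds 30 min at room temperature; cefsulodin titration as control.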
TDP1 block = blocks human tyrosyl-DNA phosphodiesterase 1 | Q9NUW8 | recombinant TDP1, AlphaScreen DNA substrate cleavage | Potency, µM (doses to about 130 µM), for inactives: at the highest dose activity change, negative = inhibition, usual class: inhibitors | 350,000 compounds, 0.28% hits | AID 485290; note: nearly all actives have a fitted effect of over 40% in size
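Here, a 5' biotin and 3' phosphotyrosine-FITC DNA oligonucleotide reports Tdp1 activity: intact substrate bridges AlphaScreen beads, while cleavage leaves a 3' phosphate and drops signal. All incubations at room temperature.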
JMJD2E inh = inhibitors of human JMJD2E histone demethylase; B2RXH2; JMJD2E catalytic domain, FDH-coupled NADH fluorescence (FDH is formaldehyde dehydrogenase); Potency, µM (doses to about 57.1 µM), inactives show at the top dose activity change, negative = inhibition, usual class: inhibitors; 230,000 compounds, 1.6% hits; AID 2147; active = well fitted inhibition curve with a large enough effect, not every such curve was filed as active; inconclusive = small, poorly fitted or top-dose-only effect, or another doubt; inactive = no such curve, though single readings can be large or run the other way;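 note: 0% = wells with enzyme and -100% = buffer wells without enzyme; nearly all actives have a fitted effect of over 50% in size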
Target sequence (B2RXH2 1-337 limits assumed): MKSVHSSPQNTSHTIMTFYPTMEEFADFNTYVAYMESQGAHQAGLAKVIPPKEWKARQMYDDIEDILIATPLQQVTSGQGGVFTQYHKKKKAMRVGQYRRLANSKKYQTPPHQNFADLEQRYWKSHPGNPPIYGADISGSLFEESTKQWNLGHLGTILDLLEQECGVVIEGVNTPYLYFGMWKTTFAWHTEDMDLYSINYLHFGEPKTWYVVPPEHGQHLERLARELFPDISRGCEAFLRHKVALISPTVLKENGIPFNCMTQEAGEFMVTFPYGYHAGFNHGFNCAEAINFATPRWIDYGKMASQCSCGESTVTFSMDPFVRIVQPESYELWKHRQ
RECQ1 conf = confirmation of human RECQ1 helicase inhibitors | shares compounds with RECQ1 inh-1 | RECQ1 helicase DNA unwinding, fluorescence | Potency, µM (titrated, usually from 229 µM), without a hit: top-dose activity change, negative = inhibition, actives largely listed as inhibitors | 610 compounds, 28% hits; note: nearly all actives have a fitted effect of over 45% in size
ADP FP counter = counter-screen for RECQ1 inhibitors: ADP displacement | shares compounds with RECQ1 inh-1 | ADP fluorescence polarization displacement counterscreen | Potency, µM (series often up to 228 µM), without a hit: at the highest dose activity change, negative = inhibition, hits mostly inhibitors | 530 compounds, 27% hits; note: nearly all actives have a fitted effect of over 45% in size
RECQ1 inh-2 = blocks human RECQ1 DNA unwinding. recombinant RECQ1 DNA unwinding, red fluorescence. Potency, µM (doses to about 119 µM), for inactives: at the highest dose activity, negative = inhibition, most hits filed as inhibitors. AID 504841. 1,100 compounds, 15% hits. shares compounds with RECQ1 inh-1; note: nearly all actives have a fitted effect of over 50% in size
Starred values were filed as active, the others as inactive; i = inactive; ? = inconclusive; . = not tested or not shown; [ ] = dose if it differs, or a comment. Unless noted, calls come from the whole dose curve; as a rule, active = well fitted curve in the direction sought with a large enough effect; inconclusive = small, poorly fitted or top-dose-only effect, or another doubt; inactive = no such curve, though single readings can be large; an effect the other way counts as inactive or inconclusive. Unless noted, % is set by controls: 0 for no effect and ±100 for the full control effect; potency is the fitted concentration of half-maximal effect.

SMILES | APE1 inh | BLM inh | RECQ1 inh-1 | L3MBTL1 block | TDP1 block | JMJD2E inh | RECQ1 inh-2 | others
CC(C)c1ccc(C2C3=C(CC(c4ccco4)CC3=O)Nc3nc(C(F)(F)F)nn32)cc1 (centres undefined) | . | . | . | . | 4% | . | .
CC(=O)Oc1ccc(C(=O)Nc2ccc3c(c2)C(=O)N(CCC(=O)O)C3=O)cc1 | -1% | -3% | -14% | . | -14% | ? | . | RECQ1 conf=?;ADP FP counter=?
COc1ccc(Cc2nc3ccccc3n2CC(=O)N/N=C/c2ccc(O)cc2)cc1OC | -2% | 1% | -1% | 4% | 5% | 9% | .
Cc1sc2ncnc(N/N=C/c3ccc(O)cc3)c2c1C | -4% | -8% | -13% | -7% | 5% | -16% | .
COc1ccc([C@]23Cc4ccccc4C(O2)C2=C(O3)C(=O)c3ccccc3C2=O)cc1 | 14%[12.4 µM] | -8%[12.4 µM] | . | . | . | . | .
CCCCCCCCC1OC1CCCCCCCC(=O)O (centres undefined) | -2% | -1% | 6% | . | 3% | -3% | .
Cn1c(C(=O)NCc2ccccc2Cl)cc2sc(Cl)cc21 | . | -9% | . | . | 4% | . | .
O=C1CCc2cc(S(=O)(=O)Nc3cccc(B(O)O)c3)ccc2N1 | . | . | . | . | 0% | . | .
COc1cc(OC)cc(C(=O)N(Cc2cc3cc(C)ccc3[nH]c2=O)C(C)C)c1 | -4% | 2% | -10% | -7% | -9% | -1% | .
COc1ccc(C(CC(=O)Nc2ccc(OC)c(OC)c2)N2Cc3ccccc3C2=O)cc1 (centres undefined) | . | 0% | . | . | -3% | . | .
O=C(O)Cc1cccc(OCCCN(Cc2cccc(C(F)(F)F)c2Cl)CC(c2ccccc2)c2ccccc2)c1 | -16% | ? | ? | . | -7% | . | 25µM*
O=C(CN1C(=O)S/C(=C/C=C/c2ccccc2)C1=O)Nc1ccc(C(=O)O)cc1 | 4% | -13% | i | . | -10% | ? | .
CC(C)(C)n1ncc2c(=O)n(Cc3cccc(-c4cccs4)c3)cnc21 | -6% | . | . | . | . | . | .
CC(C)(COP(=O)(O)OP(=O)(O)OC[C@H]1O[C@@H](n2cnc3c(N)ncnc32)[C@H](O)[C@@H]1OP(=O)(O)O)C(O)C(=O)NCCC(=O)NCCS (some centres undefined) | . | -15% | . | . | . | . | .
CC(=O)c1ccc(S(=O)(=O)Nc2ccc(-c3ccc4nnc(C)n4n3)cc2)cc1 | ? | -18% | ? | . | -5% | ? | ?
Cc1ccccc1OCc1ccc(-c2nc(C#N)c(NCCCN(C)C)o2)o1 | . | 1% | . | . | 2% | . | .
CN(C)CCCNC(=O)c1ccccn1 | 0% | -1% | i | . | 8% | 1% | .
CN(C)c1ccc(/C=C/C=C2/SC(=S)N(c3ccccc3)C2=O)cc1 | -12% | -9% | 1.4µM* | 4.5µM* | 10% | 9% | . | RECQ1 conf=3.5µM*;ADP FP counter=?
Cc1ccc(NS(=O)(=O)c2ccc(Cl)cc2)cc1C | . | . | . | . | -5% | . | .
Cc1ccc(OCC(O)Cn2c3ccccc3c3ccccc32)cc1 (centres undefined) | -4% | -10% | ? | 10% | -8% | ? | -48%
CCOc1ccc(CNc2ccc(N3CCN(Cc4ccccc4)CC3)cc2)cc1 | 2% | -2% | . | -30% | 9% | . | .
Cc1cnc(CNc2ncnc3ccc(-c4ccc(N(C)C)cc4)cc23)cn1 | -9% | -22% | 25µM* | . | . | . | ?
O=C(Nn1c(Cc2ccccc2)nc2ccccc2c1=O)c1c(O)c2cccc3c2n(c1=O)CCC3 | 1% | -3% | i | 9% | . | 3% | . | RECQ1 conf=?;ADP FP counter=?
CC1=C(C(=O)N2CCOCC2)C(c2cc(C)cs2)NC(=O)N1 (centres undefined) | ? | -1% | ? | -15%[11.4 µM] | 2% | ? | 79µM*
Oc1ccc(NCc2ccccc2OCc2ccccc2Cl)cc1 | . | -25% | . | . | 6% | . | .
SMILES | APE1 inh | BLM inh | RECQ1 inh-1 | L3MBTL1 block | TDP1 block | JMJD2E inh | RECQ1 inh-2 | others
COC(=O)C(NS(N)(=O)=O)C(C)C (centres undefined) | 1% | 1% | i | . | 1% | . | .
OCC(CO)(CBr)CBr | 3% | . | 8% | . | 6% | . | .
Cc1ccc(C(=O)Nc2cccc(C(=O)N3CCOCC3)c2)cc1 | 4% | -14% | -19% | . | 4% | 7% | .
Nc1ncnc2c1ncn2COC(CO)CO | . | . | . | . | 0% | . | . | RECQ1 conf=-6%[69.1 µM]
Cc1cccc2sc(N)nc12 | 1% | . | -4% | . | 6% | . | .
COC(=O)Nc1ccc(S(=O)(=O)N2CCCC(C(=O)Nc3cccnc3)C2)cc1 (centres undefined) | 0% | 1% | -3% | . | -5% | -1% | . | RECQ1 conf=9%;ADP FP counter=10%
O=C(CSc1nccn1-c1ccc(F)cc1)Nc1ccc(OC(F)(F)F)cc1 | . | -7% | . | . | 10% | . | .
CCNc1ncc2nc(-c3cccs3)c(=O)n(CCc3ccccc3)c2n1 | -9% | -4% | 28µM* | . | . | . | 79µM*
Cc1ccc(Cn2c(=S)[nH]c3ccc(N4CCOCC4)cc3c2=O)o1 | ? | -29% | 18µM* | -9%[11.4 µM] | . | ? | . | RECQ1 conf=?;ADP FP counter=50µM*
CCCOC(C(=O)OC1CCN(C)CC1)(c1ccccc1)c1ccccc1 | . | -1% | . | . | . | . | .
COC(=O)C1=C(C(=O)OC)[C@@H]2N(C)c3ccc(OC)cc3[C@@]23C[C@@H](C(=O)OC)N(S(=O)(=O)c2ccc(C(F)(F)F)cc2)C3=N1 | -2%[12.4 µM] | -8%[12.4 µM] | -1%[11.5 µM] | . | 14%[12.3 µM] | 10%[11.4 µM] | .
O=C(O)c1cc(-c2ccc(/C=N/NC(=S)Nc3ccccc3)o2)ccc1Cl | ? | 4% | ? | ? | . | ? | .
COCc1cc(C)nc(OCC(=O)N/N=C/c2cccc(OC)c2)c1C#N | 14% | 1% | 2% | 6% | 4% | ? | .
